# In PubChem BioAssay AID1979 (Broad Institute, 2009):
# The campaign covered roughly 300,000 compounds. About 1,700 (0.57%) were called active. Roughly 2% stayed inconclusive and do not appear here. Shown is part of a subset that was picked to be rich in actives. A number with no mark means an inactive call.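 How the source made its calls: active means growth inhibition above about 58% in most replicates (limit read from the data, passing the limit was not always enough); inconclusive means exactly half the replicates above a set limit; inactive means most replicates below a set limit.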
# Assay: C. albicans growth inhibition with fluconazole, primary screen, CaCi-2 strain, Alamar Blue fluorescence (AID 1979);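 further: all wells also contain fluconazole at 8 µg/ml as a sub-toxic cotreatment; 0% = median of DMSO wells and 100% = median of geldanamycin control wells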
# Details: C. albicans CaCi-2 (fluconazole-resistant clinical isolate) + fluconazole, 48 h, active compounds read high, concentration not given here
row,Structure (SMILES),growth inhibition
1,COc1ccc(NC(=O)c2cc(-c3ccc(C)cc3)on2)cc1,2.77%
2,COc1cccc(C(=O)NNC(=O)c2cccc(F)c2)c1,-10.7%
3,O=C1CCCN1C(=O)COc1ccc([N+](=O)[O-])cc1,4.3%
4,Cc1cc(NC(=O)CCS(=O)(=O)c2ccc(F)cc2)no1,-4.39%
5,CC(C)CN(C(=O)c1ccc2c(c1)OCO2)C1CCS(=O)(=O)C1 (stereo unspecified),3.11%
6,COc1cc(/C=N/NC(=O)c2cc(-c3ccccc3C)nc3ccccc23)cc(OC)c1O,32.7%
7,O=C(NCCN1CCOCC1)Nc1cccc(Cl)c1,10.7%
8,COc1cccc(/C=N/NC(=O)c2[nH]nc3c2CCc2ccccc2-3)c1O,89.9% (active)
9,Cc1ccc(NS(=O)(=O)c2ccc(C)c(NC(=O)COc3ccc4ccccc4c3)c2)c(C)c1,31.8%
10,CCOc1cc(N2CCOCC2)c(OCC)cc1NC(=O)COc1cccc(Cl)c1,18.5%
11,O=C(OCCN1C(=O)c2ccccc2C1=O)Oc1ccccc1,4.11%
12,CSCc1nnc(NC(=O)c2ccc(S(=O)(=O)N3CCCCC3C)cc2)o1 (stereo unspecified),8.82%
13,COc1ccc2nc(N3CCN(C(=O)c4ccc([N+](=O)[O-])o4)CC3)sc2c1,13.6%
14,CN(CC(=O)Nc1cccc(F)c1)C(=O)C1CC(=O)N(CCc2ccccc2)C1 (stereo unspecified),-9.09%
15,O=C1N[C@@H](Cc2ccccc2)C(=O)N2[C@H]1C[C@]1(Br)c3ccccc3N(S(=O)(=O)c3ccccc3)[C@H]21,4.33%
16,O=C(O)c1ccc(S(=O)(=O)N2CCC(Cc3ccccc3)CC2)cc1,-2.12%
17,CC(C)NC(=S)N1CCN(C(c2ccccc2)c2ccccc2)CC1,11.5%
18,Cc1nc2sc3c(c2c(=O)n1NC(=O)CCl)CCCC3,9.31%
19,COc1ccc(C(=O)NNC(=S)NC(=O)c2ccccc2)cc1,96.8% (active)
20,Cc1nnsc1C(=O)Nc1cccc(Cl)c1C,-1.12%
21,CC(=O)Nc1ccc(Nc2c3ccccc3nc3ccccc23)cc1,111% (active)

row,Structure (SMILES),growth inhibition
1,COc1ccc(S(=O)(=O)NCc2cccnc2)cc1NC(=O)c1ccc(C)cc1,-3.27%
2,Cc1cccc(-n2nc3c(c2NC(=O)c2cc4ccccc4o2)CS(=O)(=O)C3)c1,7.71%
3,CCN1C(=O)[C@H]2[C@@H](c3ccc(-c4ccc(F)cc4)cc3)N[C@@](Cc3ccccc3)(C(=O)OC)[C@H]2C1=O,-6.22%
4,Cc1cccc(NC(=O)c2ccc([N+](=O)[O-])o2)c1,83.3% (active)
5,Cc1ccc(-c2nnn(CC(=O)N(CCO)C(C(=O)NC(C)(C)C)c3ccncc3)n2)cc1 (stereo unspecified),-7.13%
6,CN(C)c1ccc(/C=N\S(=O)(=O)c2ccccc2)cc1,-0.179%
7,O=C(N/N=C/c1cc([N+](=O)[O-])ccc1O)/C(=C\c1cccs1)NC(=O)c1ccccc1,116% (active)
8,CCN(CC(=O)Nc1cc(Cl)ccc1C)C(=O)CSCc1ccc(C)cc1,-5.77%
9,CCNS(=O)(=O)c1ccc(NC(=O)Nc2cccc(C(F)(F)F)c2)cc1,-8.1%
10,Cc1oc2c(F)c(F)c(F)c(F)c2c1S(=O)(=O)Nc1cccc(C(F)(F)F)c1,84.7% (active)
11,CCOC(=O)c1c(-c2ccccc2)oc2ccc(OCC(N)=O)cc12,1.32%
12,Nc1nonc1-n1nnc(C(=O)N/N=C/c2cc(Br)ccc2O)c1CSC1=NCCS1,90.5% (active)
13,CC1(C)CC(N2CCN(C(c3ccccc3)c3ccccc3)CC2)=CC(=[N+]2CCCCC2)C1,95.7% (active)
14,CCN(CC)CCCN=Cc1c(O)n(-c2ccc(C)cc2)c(=O)c2ccccc12,-8.89%
15,Cc1ccc(NC(=O)COc2coc(CN3CCc4ccccc4C3)cc2=O)cc1Cl,-1.39%
16,O=C(NCCC1CCCCN1S(=O)(=O)c1cccs1)C(=O)Nc1ccc(F)cc1F (stereo unspecified),7.39%
17,CC(=O)c1sc(N)nc1C,-4.24%
18,CCOC(=O)c1c(-c2ccccc2)oc2cc(Br)c(O)cc12,15.1%
19,COc1ccc(C(=O)NC(=S)NNC(=O)c2c(-c3ccccc3)noc2C)cc1,32.7%
20,O=C1c2ccccc2C(=O)c2c1cccc2N1CCN(C/C=C/c2ccccc2)CC1,8.05%
21,Cc1ccn2c(=O)nc(SCC(=O)NCc3ccc4c(c3)OCO4)nc2c1,1.59%

row,Structure (SMILES),growth inhibition
1,CC(=O)c1nn(-c2ccc(C)cc2)cc1C(=O)c1cccc(Br)c1,-5.17%
2,C#CCOCCOCCOCCNc1nc(N2CCN(C(=O)C([C@@H](C)CC)n3cc(C(N)COC(=O)C(F)(F)F)nn3)CC2)nc(N2CCN(C(=O)[C@H](CCCCN)n3cc(C(N)CC(C)C)nn3)CC2)n1 (stereo partly specified),4.02%
3,COC(=O)Cc1cc(=O)n(-c2nc3ccccc3s2)[nH]1,93.5% (active)
4,CC(C)C(=O)N1CC(=O)Nc2ccc(F)cc2C1c1ccc(F)cc1 (stereo unspecified),-3.91%
5,COc1ccc(OC)c(NC(=O)CSc2nc(-c3ccccc3)cc(=O)[nH]2)c1,55%
6,COc1cccc(C(=O)NNC(=O)/C=C/c2ccccc2)c1,-14.4%
7,O=c1c2ccccc2ncn1CCCCOc1ccccc1F,0.805%
8,Oc1c(C(c2ccccn2)N2CCOCC2)ccc2cccnc12 (stereo unspecified),85.8% (active)
9,Cc1cccc(NC(=O)CSC(N)=O)c1C,91.9% (active)
10,CCOc1ccc(NC(=O)COc2ccc(C(=O)N3CCC(C(N)=O)CC3)cc2OC)cc1,-4.97%
11,COc1ccc(-n2cnnc2SCC(=O)Nc2cccc(S(N)(=O)=O)c2)cc1,-1.9%
12,Cc1nc2ccccc2c(=O)n1Cc1ccc([N+](=O)[O-])cc1,-0.41%
13,Cc1ccc(C(=O)NNC(=O)C(C)Oc2ccc3ccccc3c2)o1 (stereo unspecified),-0.807%
14,COc1cccc(CC(=O)Nc2nc(-c3ccc(OC)c(OC)c3)cs2)c1,-0.204%
15,COCCNC(=O)C1CCN(S(=O)(=O)c2ccc3c(c2)OCCO3)CC1,0.395%
16,Cc1ccc(-n2nc3ccc(NC(=O)/C=C/c4ccco4)cc3n2)cc1C,20%
17,CCOc1cc(N2CCOCC2)c(OCC)cc1NC(=O)COc1cccc2cccnc12,101% (active)
18,COc1ccc(C)cc1Nc1nc(-c2c(C)[nH]c3ccccc23)cs1,0.619%
19,Cc1ccc(Nc2c3c(nc4ccccc24)CCC3)cc1,70.5%
